# NCOA3 inh: inhibitors of human steroid receptor coactivator 3 (SRC3). actives 0.17% (n = 360,000). Q9Y6Q9. inhibition, % at 3.6 µM. HEK293 GAL4-SRC3 luciferase reporter, luminescence;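 active means inhibition above a per-campaign cutoff, the mean of all compounds plus 3 SD, cut at about 60% in these data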;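 further: 0% = DMSO-treated cells and 100% = gossypol-treated cells at 36 µM; higher means less SRC3-driven luciferase light from the GAL4 reporter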
# NCOA1 inh: human NCOA1 inhibition. HEK293 GAL4-SRC1 luciferase reporter, luminescence. inhibition, % at 3.6 µM. actives 0.12% (n = 360,000). Q15788;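 active means inhibition above the campaign mean plus 3 SD, with each screening campaign given its own cutoff, cut at about 60% in these data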;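 further: 0% = DMSO treated cells and 100% = gossypol at 36 µM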
# LRH-1 inv ag: NR5A2 inverse agonism in reporter assay; O00482; HEK293T StAR-luciferase reporter, LRH-1 transfected, 24 h; inhibition, % at 3.6 µM; actives 0.13% (n = 360,000);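 active means inhibition above the mean inhibition of all tested compounds plus 3 SD, cut at about 73% in these data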;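 further: 0% = DMSO wells and 100% = reporter-only cells lacking LRH-1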
# GalR3 antag: antagonists of human GalR3; inhibition, % at 3 µM; O60755; AID 651719; HEK293 GalR3-CNG cAMP membrane potential fluorescence; galR3 body fused to GalR1 C-terminus; actives 0.44% (n = 360,000);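 active means inhibition above the screen-wide average plus 3 SD, cut at about 13% in these data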;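 further: forskolin and galanin both at EC90 stimulate the cells; cAMP rise reported by CNG channel membrane potential dye signal; 0% = forskolin plus galanin with DMSO and 100% = forskolin alone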
# Target sequence (O60755 1-299 limits assumed): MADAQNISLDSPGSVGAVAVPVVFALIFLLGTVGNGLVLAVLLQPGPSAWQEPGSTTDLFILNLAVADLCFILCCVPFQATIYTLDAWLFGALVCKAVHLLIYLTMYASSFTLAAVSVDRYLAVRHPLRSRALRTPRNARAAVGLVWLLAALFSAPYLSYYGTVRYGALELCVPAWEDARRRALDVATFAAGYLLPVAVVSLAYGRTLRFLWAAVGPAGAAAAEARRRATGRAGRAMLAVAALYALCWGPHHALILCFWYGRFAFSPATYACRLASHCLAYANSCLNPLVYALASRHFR
# COUP-TFII inh: blocks human COUP-TFII nuclear receptor; HEK293T NGFI-A luciferase reporter, luminescence; inhibition, % at 8.6 µM; actives 0.7% (n = 370,000);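 active means inhibition above a per-plate cutoff, mean inhibition of test wells between control levels plus 3 SD, cut at about 38% in these data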;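 further: cells cotransfected with COUP-TFII expression vector driving the NGFI-A reporter; 0% = median of COUP-TF2 test wells and 100% = reporter-only cells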
# NCOA2 inhibitor: inhibits human steroid receptor coactivator 2 | HEK293 GAL4-SRC2 luciferase reporter, luminescence | inhibition, % at 9 µM | actives 0.17% (n = 370,000);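 active means inhibition above the mean inhibition of all tested compounds plus 3 SD, set per campaign, cut at about 52% in these data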;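 further: 0% = DMSO treated cells and 100% = cells given Gossypol at 36 µM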
# GalR3 antag conf: GalR3 (human) antagonism, confirmation | inhibition, % at 3 µM | shares compounds with GalR3 antag | actives 59% (n = 1,600) | HEK293 GalR3 CNG cAMP biosensor, membrane potential fluorescence; galR3 fused to GalR1 carboxy tail; challenged with forskolin and galanin at EC90;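 active means inhibition above the primary screen's cutoff, the mean inhibition of all screened compounds plus 3 SD, cut at about 13% in these data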;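 further: 0% = forskolin plus galanin and 100% = forskolin alone with DMSO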
# CNG parental: acts as nonspecific agonist in parental HEK-CNG cells. shares compounds with GalR3 antag. HEK293-CNG parental cells, cAMP membrane potential fluorescence; normalised: DMSO wells 0%, forskolin wells 100%. activation, % at 3 µM. actives 10% (n = 1,600). AID 652268; in the data active means activation above about 1.3%
# VP16 Luc counter: counter-screen for COUP-TFII antagonists: inhibitors of VP16; shares compounds with COUP-TFII inh; HEK293 Gal4-VP16 luciferase reporter, luminescence; AID 687007; actives 25% (n = 2,500); inhibition, % at 8.5 µM; in the data active means inhibition above about 13%
# COUP-TFII conf: confirmation of human COUP-TFII (NR2F2) inhibitors. AID 687008. HEK293 NGFI-A luciferase reporter, luminescence. actives 45% (n = 2,500). shares compounds with COUP-TFII inh. inhibition, % at 8.5 µM;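 active means mean inhibition over three repeats above a set limit taken from the earlier primary screen, cut at about 38% in these data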;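 further: 100% = cells given the luciferase reporter alone without the COUP-TF2 vector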
# * marks the source's active call; other numbers are inactive results; . = not tested or not shown. Shown are actives, neighbours in structure and some others; about 1.1% of the full set was active somewhere.
SMILES,NCOA3 inh,NCOA1 inh,LRH-1 inv ag,GalR3 antag,COUP-TFII inh,NCOA2 inhibitor,VP16 Luc counter,COUP-TFII conf,others
Cn1nc(C(C)(C)C)cc1C(=O)NCc1ccc2c(c1)OCO2,15,7,42,105*,60*,15,-7,50*,GalR3 antag conf=108*;CNG parental=-1
CCCCCCCCN1C(=O)[C@@H](CC(=O)N2CCCCC2)C[C@@]2(C(=O)OC)C1=C[C@H](C(C)C)O[C@@H]2C1CC1,.,.,.,.,7,28,.,.,
O=C(NCCc1c[nH]c2ccccc12)OCc1cn(Cc2ccc(F)cc2F)nn1,.,.,.,.,1,-17,.,.,
COC(=O)[C@H]1C[C@@]2(n3ccc4ccccc43)c3ccccc3N(S(=O)(=O)c3ccccc3)[C@H]2N1C(=O)CNC1CCCCC1,.,.,.,.,0,19,.,.,
Cc1ccc(S(=O)(=O)/N=C2\C=C(Nc3cccc(C(=O)O)c3)C(=O)c3ccccc32)cc1,-11,-17,-44,-2,2,-51,.,.,
CC(C)Cn1c(N)c(C(=O)COC(=O)/C=C/c2ccccc2)c(=O)n(C)c1=O,3,0,17,16*,45*,13,7,36,GalR3 antag conf=86*;CNG parental=0
Fc1ccc(NC(=S)N2CCCN(c3ccc(C(F)(F)F)cn3)CC2)c(F)c1,19,25,43,110*,64*,18,5,63*,GalR3 antag conf=107*;CNG parental=-1
Cc1ccc(NC(=O)c2cc(S(=O)(=O)N3CCOCC3)cs2)cc1,2,-3,-3,-3,16,11,.,.,
CCN(CC)S(=O)(=O)c1ccc(NC(=O)c2ccc(OCC3CCCO3)cc2)cc1 (stereo not drawn),-16,20,18,34*,61*,12,9,49*,GalR3 antag conf=104*;CNG parental=0
COc1cc(C=Nn2c(-c3cc(-c4ccccc4)n[nH]3)n[nH]c2=S)ccc1OC(C)=O,.,.,.,.,-35,-29,.,.,
CCN1CCCCC(NC(=O)c2cccc(C(F)(F)F)c2)C1=O (stereo not drawn),.,.,.,.,-12,-18,.,.,
CC(COc1ccccc1)CN1CCC(C(O)(c2ccccc2)c2ccccc2)CC1 (stereo not drawn),.,.,.,.,-2,4,.,.,
Cc1ccc(NC(=O)Cn2cc(C=O)c3ccccc32)cc1,7,-16,36,-11,4,14,.,.,
Cc1ccc(/C=C2\CCOC2=O)cc1,-33,-57,-23,-9,-9,-45,.,.,
CCOC(=O)c1ccc(NC(=O)c2ccc(C)c(S(=O)(=O)N3CCOCC3)c2)cc1,53,41,80*,98*,81*,50,6,82*,GalR3 antag conf=107*;CNG parental=0
CCc1ccc(/C=C/c2c[nH]c3ccccc23)[n+](CC)c1,39,27,53,-4,40*,16,1,38*,
COc1cc(NC(=O)COc2cc(O)c3c(c2)OC(C)(C)CC3=O)cc(OC)c1OC,51,43,59,45*,81*,36,3,81*,GalR3 antag conf=102*;CNG parental=0
O=C(c1cc(COc2cccc(C(F)(F)F)c2)on1)N1CCC(c2ccncc2)CC1,9,-20,-1,-7,46*,7,-16,36,
COc1cccc(/C=C2\CC3(OC(=O)c4cccc(F)c4)CCCN2C3)c1 (stereo not drawn),.,.,.,.,8,13,.,.,
Cc1ccc(-c2noc(CSc3nnc(-c4ccncc4)n3-c3ccc(C)cc3)n2)cc1,-12,-1,-1,-9,-1,7,.,.,
CCCOc1ccc(CSc2nc3ccccc3[nH]2)cc1,-43,-29,-45,86*,38*,-7,-194,-34,GalR3 antag conf=108*;CNG parental=-1
Cc1cc(Nc2ccccc2)n(-c2ccccc2)n1,5,1,11,-4,-2,-13,.,.,
CC1(C(=O)Nc2ccccc2)CCN1C(=O)C1(c2ccc(Cl)cc2)CC1 (stereo not drawn),-17,7,-21,1,76*,6,4,14,
CC1(C)CC(N2CCCC2)=CC(=[N+]2CCCCC2)C1,30,43,53,37*,56*,9,8,45*,GalR3 antag conf=6;CNG parental=0
Cc1nn(C)c(C)c1CN(C)S(=O)(=O)c1ccc2ccccc2c1,17,14,39,110*,61*,25,2,66*,GalR3 antag conf=116*;CNG parental=0
SMILES,NCOA3 inh,NCOA1 inh,LRH-1 inv ag,GalR3 antag,COUP-TFII inh,NCOA2 inhibitor,VP16 Luc counter,COUP-TFII conf,others
Cc1cc(C(=O)NC2CCCc3c2cnn3-c2ccc(C)c(C)c2)n(C)n1 (stereo not drawn),42,8,51,99*,66*,-9,2,69*,GalR3 antag conf=105*;CNG parental=0
C=CCN(C)C(C#CCCCC)c1ccccc1 (stereo not drawn),.,.,.,.,12,.,.,.,
CC(c1ccccc1)N1CC[C@H]2C=CC[C@@H](C(=O)Nc3ccc(F)c(F)c3)[C@H]2C1=O (stereo partly drawn),.,.,.,.,-4,.,.,.,
Cc1ccc(-n2c(-c3ccccc3)c[n+]3c2CCc2ccccc2-3)c(C)c1,71*,38,68,-7,64*,12,17*,57*,
COc1ccc(CNC(=O)C2CCN(C(=O)c3ccc(F)cc3)CC2)cc1OC,-7,2,11,-4,3,4,.,.,
c1ccc2c(c1)OCC(CNc1ncnc3sccc13)O2 (stereo not drawn),33,20,42,97*,78*,30,-17,58*,GalR3 antag conf=105*;CNG parental=0
COc1ccc(NS(=O)(=O)c2ccc(NC(=O)c3ccc(CN4CCOCC4)cc3)cc2)cc1,-2,8,37,89*,64*,29,-4,52*,GalR3 antag conf=118*;CNG parental=-1
COc1ccc(C(=O)NC2CCCc3c2cnn3-c2ccccc2F)cc1OC (stereo not drawn),19,-15,25,68*,50*,15,11,49*,GalR3 antag conf=42*;CNG parental=0
CC(C)NS(=O)(=O)c1ccc(OCC(=O)N2CCCC2)cc1,8,-16,9,-2,7,-14,.,.,
CCCN(CCC)CCCNC(=O)c1cc2cc3ccc(OC)cc3nc2o1,-5,-23,-13,-4,-3,-5,.,.,
Cc1cc(N2CCN(C(=O)Oc3ccc([N+](=O)[O-])cc3)CC2)c2ccccc2n1,.,.,28,-7,43*,24,1,20,
CCC(C)NS(=O)(=O)c1ccc2[nH]c(=O)oc2c1 (stereo not drawn),.,.,.,.,-30,3,.,.,
COc1ccc(CCNc2ccc(N3C(=O)CC(C)C3=O)cc2[N+](=O)[O-])cc1OC (stereo not drawn),21,8,36,59*,55*,29,-5,24,GalR3 antag conf=104*;CNG parental=-1
CC(=O)Nc1cccc(-c2csc(Nc3cc(C)ccn3)n2)c1,-70,-62,-127,-4,-35,-28,.,.,
